Shown are actives, neighbours in structure and some others; about 12% of the full set was active somewhere.
JMJD2A Tudor: inhibitors of human JMJD2A Tudor domain; 390,000 tested, 4.4% active; Potency, µM (highest dose often 114 µM), most hits filed as inhibitors; AlphaScreen JMJD2A-Tudor / H3K4me3 peptide binding; AID 504339; further: nearly all actives have a fitted effect of over 50% in size
HP1b chromo inh: HP1-beta chromodomain-methylated histone interaction inhibition; AlphaScreen HP1-beta / biotin-H3K9me3 peptide binding; Potency, µM (top dose mostly 114 µM), most hits filed as inhibitors; 390,000 tested, 0.56% active; further: nearly all actives have a fitted effect of over 70% in size
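Compound inhibition of the preformed complex between 50 nM HP1-beta and 50 nM biotinylated H3K9me3 peptide was read by AlphaScreen. Buffer was PBS pH 7.4 with 0.01% Tween-20. Incubations ran 30 min at room temperature, with 10 ug/mL donor/acceptor beads.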
BAZ2B inh: inhibitors of human BAZ2B bromodomain | Potency, µM (doses to about 114 µM), most hits filed as inhibitors | 360,000 tested, 4.4% active | AlphaScreen BAZ2B-H3K14Ac peptide displacement | AID 504333; further: nearly all actives have a fitted effect of over 60% in size
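Protein-peptide AlphaScreen: BAZ2B 50 nM, b-H3K14Ac 50 nM, 1x PBS pH 7.4 + 0.01% Tween-20. Preincubation 30 min RT; cpd 30 min RT (top 110 uM); beads 20 min RT, light-protected.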
Sfp inh: blocks B. subtilis Sfp PPTase activity | Biochemical Sfp PPTase activity, qHTS | Potency, µM, hits mostly inhibitors | Q9F4F7 | 310,000 tested, 3.5% active;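 further: the enzyme is Sfp with the accession as filed and its product quenches rhodamine fluorescence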
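With Hepes-Na pH 7.6 buffer containing 10 mM MgCl2, Sfp (15 nM) modified BHQ-2-YbbR (12.5 uM) using rhodamine-CoA (5 uM). Two reads 30 minutes apart at 525/598 nm yielded each well's rate.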
PLK1 PBD inh: PLK1 (human) polo-box domain binding inhibition | Plk1 PBD binding of FITC phosphopeptide, fluorescence polarization | 360,000 tested, 2.8% active | Potency, µM, usual class: inhibitors; further: series mostly up to about 57 µM; nearly all actives have a fitted effect of over 65% in size
Target sequence (P53350 whole entry, looked up, the tested form may be a part): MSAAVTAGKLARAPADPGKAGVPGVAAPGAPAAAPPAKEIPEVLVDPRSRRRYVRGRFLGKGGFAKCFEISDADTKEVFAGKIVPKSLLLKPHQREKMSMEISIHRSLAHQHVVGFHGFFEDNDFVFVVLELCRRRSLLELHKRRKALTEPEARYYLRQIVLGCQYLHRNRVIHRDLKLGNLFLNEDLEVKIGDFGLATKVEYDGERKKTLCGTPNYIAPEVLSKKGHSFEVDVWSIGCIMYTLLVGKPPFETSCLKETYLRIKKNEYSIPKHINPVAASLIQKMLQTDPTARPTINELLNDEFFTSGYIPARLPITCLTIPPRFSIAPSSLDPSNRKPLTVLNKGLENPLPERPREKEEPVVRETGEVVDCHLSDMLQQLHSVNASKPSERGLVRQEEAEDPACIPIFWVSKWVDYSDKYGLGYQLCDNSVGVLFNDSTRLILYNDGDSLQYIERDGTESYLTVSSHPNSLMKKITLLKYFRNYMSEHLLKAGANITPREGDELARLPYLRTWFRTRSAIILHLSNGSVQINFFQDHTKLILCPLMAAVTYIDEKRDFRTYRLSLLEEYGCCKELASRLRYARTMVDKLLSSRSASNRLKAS
G9a inh: G9a (human) methyltransferase inhibition. Q96KQ7. G9a H3K9 monomethylation, AlphaScreen, 2 h. Potency, µM (titrated, usually from 102 µM), usual class: inhibitors. 350,000 tested, 8.8% active. AID 504332; further: nearly all actives have a fitted effect of over 75% in size
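G9a (20 nM) preincubated 15 min RT with compounds, then 500 nM biotinylated H3K9 peptide and 20 uM SAM added; 2 h RT reaction. Monomethyl-H3K9 product detected by AlphaScreen with anti-H3K9me1 antibody, streptavidin donor and anti-rabbit IgG acceptor beads.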
A number is an active result; - = inactive; ? = inconclusive; . = no result shown; [ ] = dose if it differs, or a comment. The call rests on the fitted dose curve; in most records, active means well fitted curve in the direction sought with a large enough effect; inconclusive means small, poorly fitted or top-dose-only effect, or another doubt; inactive means no such curve, though single readings can be large; an effect the other way counts as inactive or inconclusive.

SMILES | JMJD2A Tudor | HP1b chromo inh | BAZ2B inh | Sfp inh | PLK1 PBD inh | G9a inh
O=C(CSc1nc2ccccc2nc1Cc1ccc(Cl)cc1)N1CCc2ccccc21 | - | - | - | . | . | -
COCCN1C2=C(C(=O)CC(C)(C)C2)C(c2ccc(OC)c(OC)c2)C2=C1CC(C)(C)CC2=O | - | - | - | - | - | -
Cc1ccc(NC(=O)Cn2c(-c3cncs3)nc3ccccc32)c(Br)c1 | - | - | - | . | . | -
COc1ccc(C2=NOC3(CC(=O)N(c4ccc(F)cc4)C3=O)C2)cc1 (stereo unspecified) | - | - | - | - | - | 50µM
CCCCOc1ccc(CNC(=O)c2cnc3sc(N4CCOCC4)nn3c2=O)cc1 | - | - | - | . | . | -
CCOC(=O)C1=C(C)OC(N)=C(C#N)C1c1ccc(OC)c(CSc2ccccn2)c1 (stereo unspecified) | ? | - | ? | - | - | 22µM
Cc1ccc2nc(/N=C(\N)NC(=O)N3c4ccccc4Sc4ccccc43)nc(C)c2c1 | - | - | - | - | - | 50µM
NCCCCCc1nnc(SCc2ccc(Cl)c(Cl)c2)o1 | - | - | - | - | - | -[12.7 µM]
O=C(CSc1nc2ncc(Br)cc2[nH]1)c1ccc([N+](=O)[O-])cc1 | ? | ? | ? | - | - | 14.1µM
COc1cc(-c2nnc3sc(Cc4ccccc4)nn23)cc(OC)c1OC | ? | ? | - | - | 27µM | 35µM
N=c1n(CCN2CCCCC2)c2ccccc2n1CC(=O)c1cccs1 | - | - | - | - | - | .
Cc1ccccc1NC(=S)NCCSc1ccc(Cl)cc1 | 89.1µM | - | ? | - | - | -
CC1(C(=O)NS(C)(=O)=O)CCN1C(=O)Cc1ccc(-c2ccccc2)cc1 (stereo unspecified) | . | . | . | . | - | .
CCOC(=O)C1CCN(S(=O)(=O)c2ccc3c(c2)CCN3C(=O)C2CCC2)CC1 | ? | - | - | - | 27µM | .
Cc1nc2nc(C)c(CCC(=O)NCc3ccccc3)c(C)n2n1 | - | - | - | . | . | -
CCOc1ccc2[nH]c3c(c2c1)CNCC3 | ? | - | - | - | - | 71µM
COC(=O)CC1Oc2ccc(F)cc2-n2cc(-c3ccc(C)cc3)nc21 (stereo unspecified) | - | - | - | . | . | -
CCN(C(=O)CCc1nc(-c2ccc(C)cc2)no1)c1cc(C)ccc1C | - | - | - | . | . | -
Cc1cccc(NC(=O)C2C3C=CC(O3)C2C(=O)O)c1 (stereo unspecified) | . | . | - | - | . | 28µM
Cc1ccc(Nc2nc(CSc3nnc(-c4ccccc4C)n3C)cs2)cc1 | 79µM | - | ? | ? | - | 32µM
CCOc1ccc(NC(=S)NNC(=O)c2cc(Br)ccc2Cl)cc1 | - | - | - | - | - | 45µM
CC(C)N(Cc1nc(-c2ccc(Cl)cc2)no1)C(=O)c1ccco1 | - | - | - | . | . | -
Nc1nc(NCCc2ccccc2)c2[nH]cnc2n1 | - | - | . | . | . | .
COc1cccc(-c2csc(N3CCN(C(=O)NC45CC6CC(CC(C6)C4)C5)CC3)n2)c1 | - | - | - | - | - | ?
Cc1ccc(CCC(=O)Nc2nccs2)o1 | - | - | ? | 79µM | - | -
SMILES | JMJD2A Tudor | HP1b chromo inh | BAZ2B inh | Sfp inh | PLK1 PBD inh | G9a inh
Cc1cccc(NC(=O)c2cccc(C(=O)Nc3cccc(C)n3)c2)n1 | - | - | - | - | - | ?
COc1ccc(-c2nc(N3CCN(C)CC3)sc2-c2ccc(OC)cc2)cc1 | 22µM | 50µM | 28µM | ? | - | 14µM
S=c1[nH]nc(-c2cccnc2)n1/N=C/c1ccc(Br)s1 | 5.6µM | - | - | - | ? | ?
COCCN(CC(=O)NCC1CCCO1)C(=O)CCC(=O)Nc1cc(C)ccn1 (stereo unspecified) | - | - | - | - | - | 28µM
CC(Oc1ccc2ccccc2c1)C(=O)NNC(=O)Nc1ccccc1 (stereo unspecified) | - | - | - | - | - | -
N#C/C(=C/c1cn(-c2ccccc2)nc1-c1cccc(OCc2ccccc2)c1)C(=O)NCCCn1ccnc1 | 39.8µM | ? | 10µM | - | - | -
CCOC(=O)c1nc[nH]c1C | - | - | - | - | - | ?
C=CCn1c(C)cc(C(=O)CN2C(=O)NC3(CCCc4ccccc43)C2=O)c1C (stereo unspecified) | ? | ? | ? | - | - | 44.7µM
CCCCN(C(=O)C(C)Oc1ccc(Cl)cc1)c1c(N)n(CCCC)c(=O)[nH]c1=O (stereo unspecified) | - | - | - | . | - | 50µM
CCOc1ccc(CCNC(=O)c2ccc(CS(=O)(=O)c3ccccc3C)o2)cc1OCC | - | - | - | . | . | -
C=C1C=CS(=O)(=O)N(Cc2ccccc2)C1 | - | - | . | - | . | .
O=C(O)c1cccc(S(=O)(=O)Nc2ccc([N+](=O)[O-])cc2O)c1 | ? | - | - | ? | - | 22µM
Cc1ccc(-c2cc(C(=O)N(Cc3ccccc3)Cc3ccco3)no2)cc1F | - | - | 50µM | . | . | ?
CCCCC1Cc2[nH][nH]c(=O)c2C(c2ccc(F)cc2)O1 (stereo unspecified) | . | . | . | . | 8.4µM | .
COC(=O)c1ccc(NC(=O)CN2C(=O)CC(c3ccccc3)Sc3ccccc32)cc1 (stereo unspecified) | - | - | - | . | . | -
O=C(CCCNC(=O)c1ccc(Cl)cc1)Nc1ccc(S(=O)(=O)Nc2ncccn2)cc1 | -[11.4 µM] | - | - | - | 26.7µM | .
CCN(CC)CCCNCC(=O)Nc1ccc2c(c1)CCC2 | 28µM | ? | 56µM | 89µM | - | 35µM
CCOc1ccc(C(=O)NCc2cccnc2)cc1 | - | - | - | - | - | -
NNc1ncnc2c1cnn2-c1ccccc1 | 50.1µM | - | 28.2µM | ? | - | -[12.7 µM]
Cc1cc(/C=N/NC(N)=S)c(C)n1-c1ccc(Cl)cc1 | ? | - | - | - | 30µM | -
CN1C(=O)/C(=C/c2cccc([N+](=O)[O-])c2)C(=O)N1c1ccccc1 | ? | - | - | 50.1µM | 2.38µM | 14.1µM
Cc1ccc(N(C)S(=O)(=O)c2ccc3[nH]c(=O)ccc3c2)cc1 | - | - | - | . | . | -
CCc1ccc(Nc2nnc(SCC(=O)NCCN3C(=O)CSC3=O)s2)cc1 | - | - | - | - | - | -
C[C@@H]1CC[C@]2(O[C@H](CCO)C[C@H](O)[C@H]2O)O1 | - | - | . | . | - | .
CC(=O)O[C@@H](C[C@@H](C)C1=C2C[C@H](O)C3[C@@]4(C)CCC(=O)C(C)(C)C4CC[C@]3(C)[C@@]2(C)CC1)[C@H]1OC1(C)C (stereo partly specified) | - | - | . | . | - | .
CCCCn1c(N)c(N(CCC(C)C)C(=O)c2ccc3c(c2)OCO3)c(=O)[nH]c1=O | - | - | - | . | - | -[0.501 µM]
Cc1cc(-c2ccccc2)[nH]c(=O)c1C#N | - | - | - | - | - | -

Source: PubChem BioAssay
